Compound activity as filed in PubChem.
Sampled rows, rich in hits. Any-hit rate of the full collection: about 3.4%.
LGR2 inh: Drosophila LGR2 receptor signaling inhibition; HEK293 LGR2, CRE-luciferase, bursicon-stimulated, 4 h; inhibition, % at 9.99 µM; 0.35% of 380,000 active;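 active = drop in luminescence signal, shown as inhibition above about 50% in the replicate tests, limit read from the data, passing the limit was not always enough; inconclusive = probably only some replicates passing the limit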;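 also: agonist challenge used bursicon conditioned medium at about half maximal strength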
SIRT5 block: sirtuin-5 (human) deacylase inhibition. Purified SirT5, succinyl-peptide AMC, trypsin-coupled fluorescence. inhibition, % at 15 µM. 1.1% of 330,000 active; in the data active = inhibition above about 15%; inconclusive = no clear call, values can overlap the other calls
Target sequence (Q9NXA8 whole entry, looked up): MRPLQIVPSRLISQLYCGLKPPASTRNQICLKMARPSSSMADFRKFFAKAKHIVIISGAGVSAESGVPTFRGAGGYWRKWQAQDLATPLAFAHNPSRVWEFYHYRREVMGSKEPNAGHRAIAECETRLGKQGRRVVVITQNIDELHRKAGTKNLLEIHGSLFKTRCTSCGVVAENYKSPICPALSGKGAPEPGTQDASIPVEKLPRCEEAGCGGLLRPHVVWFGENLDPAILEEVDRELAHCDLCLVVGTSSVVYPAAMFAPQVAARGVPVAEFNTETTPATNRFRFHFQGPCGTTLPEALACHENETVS
rRNA inh HTS: inhibits bacterial ribosomal RNA function over humanized ribosomes; E. coli WT GFP vs humanized-ribosome RFP mutants, fluorescence, 24 h; active compounds read low; DMSO median 0, no signal -100; GFP signal change (wild-type ribosome), % (test concentration not listed); 1.6% of 350,000 active; AID 720706;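 active = significant combined selectivity score with lowered wild-type GFP, culture density cut under 30%, mutant RFP and density less affected; inactive = any of these conditions unmet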
PAX8 reporter: inhibitors of PAX8 transcriptional activity in RMG-I cells; RMG-I TPO-luciferase reporter, SteadyGlo, 24 h; inhibition, % at 12.6 µM; 1.2% of 360,000 active; AID 652154;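 active = mean replicate inhibition at least 60% with every replicate also reaching 60%; inconclusive = only one of the two criteria is met; inactive = mean below 60% and not all replicates reaching 60%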;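 also: luciferase light reporting Pax8 driven TPO promoter activity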
EWS-Fli inh: inhibitors of EWS/Fli oncoprotein transcriptional activity; A673 NR0B1-luciferase reporter, viability-normalised; inhibition, % at 12.6 µM; 0.67% of 350,000 active; AID 651661;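 active = mean inhibition of at least 50% after viability correction, with every replicate also passing that limit; inconclusive = mean reaches 50% but only one of two replicates passes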;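 also: firefly luciferase signal divided by Alamar Blue viability fluorescence both relative to DMSO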
PGC1a acetyl inh: lowers PGC1a acetylation signal in U2OS cells; AlphaScreen anti-acetyl-lysine; with virally co-expressed GCN5 acetyltransferase; inhibition, % at 15.6 µM; 0.17% of 350,000 active;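 active = every replicate shows inhibition of at least 40%; inconclusive = mean inhibition at least 40% but some replicate below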
Of the large screens only hits and unclear results are named; the others gave an inactive call.

COc1ccc(/C=N/NC(=S)Nc2cccc(C(=O)O)c2)cc1OC	LGR2 inh 82.2 (no result: PGC1a acetyl inh)
CCCC(=O)N1CCC2(CC1)CN(C(=O)C1CCOCC1)[C@@H](CO)c1[nH]c3cc(OC)ccc3c12	none (no result: SIRT5 block, PAX8 reporter)
CCN(CC)c1ccc(/C=N/N=C(N)N)c(O)c1	EWS-Fli inh 54
COc1ccc(OC)c(Nc2c3c(nc4ccccc24)CCC3)c1	EWS-Fli inh 57
O=C(C[C@@H]1C[C@@H]2c3cc(NC(=O)Nc4ccccc4F)ccc3O[C@@H]2[C@H](CO)O1)NCc1ccc(Oc2ccccc2)cc1	PAX8 reporter 82.3, PGC1a acetyl inh inconclusive
COc1ccc(OCCCC(=O)OCC(=O)Nc2c(C)nn(-c3ccccc3)c2C)cc1	PGC1a acetyl inh 85
C[C@@H]1CN([C@@H](C)CO)C(=O)c2cc(NC(=O)Nc3ccc(C(F)(F)F)cc3)ccc2O[C@@H](C)CCCCO[C@@H]1CN(C)C(=O)NC1CCCCC1	none
O=C(COc1cccc(NC(=O)c2cccs2)c1)c1ccc(F)cc1	none (no result: PGC1a acetyl inh)
O=C(N[C@@H]1C[C@@H]2O[C@@H](CO)CC[C@@H]2O[C@@H]1CCc1ccc(C#Cc2ccccc2)cc1)c1ccccn1	none (no result: LGR2 inh, rRNA inh HTS)
O=C(NNc1nc2cc3c(cc2s1)OCCO3)c1ccccc1	rRNA inh HTS -27 (no result: PGC1a acetyl inh)
Cc1cccc(C2(c3cccc(C)c3)CC2C(=O)Nc2ccc([N+](=O)[O-])cc2O)c1 (stereo not given)	PAX8 reporter 94.7 (no result: SIRT5 block, rRNA inh HTS, EWS-Fli inh, PGC1a acetyl inh)
C[C@@H]1CCCCO[C@@H](CN(C)CC2CCCCC2)[C@@H](C)CN([C@H](C)CO)C(=O)c2cc(NS(=O)(=O)c3ccc(Cl)cc3)ccc2O1	none (no result: LGR2 inh)
C=CCn1c(C)cc(C(=O)CN2C(=O)c3ccccc3S2(=O)=O)c1C	none (no result: LGR2 inh, SIRT5 block, rRNA inh HTS, PAX8 reporter, EWS-Fli inh)
CCCCOc1ccc(C(=O)C(CN2CCOCC2)c2ccccc2)cc1 (stereo not given)	PGC1a acetyl inh 79.6 (no result: LGR2 inh, SIRT5 block, rRNA inh HTS, PAX8 reporter, EWS-Fli inh)
COc1ccc(C2C3(C#N)C(N)=NC(OC)(OC)C23C#N)cc1 (stereo not given)	SIRT5 block 18 (no result: LGR2 inh, PGC1a acetyl inh)
Cc1noc(C)c1COc1ccc(C(=O)Nc2ccccc2)cc1	none
COc1ccc(N(C(=O)CCl)C(C(=O)NCCc2ccccc2)c2cccs2)cc1 (stereo not given)	PAX8 reporter 113, PGC1a acetyl inh 61
COc1cccc(-c2ccc(C3[C@@H]4CN(C(=O)Cc5ccccc5)C[C@H]3N4)cc2)c1 (stereo not given in full)	none (no result: SIRT5 block)
O=[N+]([O-])c1ccc(N2CCN(S(=O)(=O)c3ccccc3)CC2)cc1NCC1CCCO1 (stereo not given)	none (no result: SIRT5 block, rRNA inh HTS, EWS-Fli inh, PGC1a acetyl inh)
Cc1cc(NC(=O)CCCC(=O)Nc2ccc(F)cc2)no1	none (no result: LGR2 inh, SIRT5 block, rRNA inh HTS, PAX8 reporter, EWS-Fli inh)
COC(=O)C[C@@H]1CC[C@H]2[C@@H](COc3ccc(NC(=O)Nc4ccc(C#N)cc4)cc3C(=O)N2C)O1	none
COc1cccc(/C=N/NC(=S)Nc2cccc(S(=O)(=O)N(C)C)c2)c1	rRNA inh HTS -18.5
CCC1(CC)Cc2ccccc2-c2nc(NCCCO)[nH]c(=O)c21	none
Cc1ccc(S(=O)(=O)N2C/C=C\CN(S(=O)(=O)c3ccccc3Br)CC2)cc1	none
COc1ccccc1/C=C/C(=O)OCC(=O)Nc1ccccc1Sc1ccccc1	SIRT5 block 17.5 (no result: PGC1a acetyl inh)
C[C@H]1CN([C@@H](C)CO)C(=O)c2cccc(NC(=O)Nc3ccc(C(F)(F)F)cc3)c2O[C@H]1CN(C)Cc1ccc(-c2ccccc2)cc1	none (no result: PAX8 reporter)
COc1ccccc1NC(=O)COC(=O)/C=C/c1ccccc1[N+](=O)[O-]	none (no result: SIRT5 block, rRNA inh HTS, PAX8 reporter, EWS-Fli inh)
O=C(/C=C/c1cccc(F)c1)Nc1cc(S(=O)(=O)N2CCOCC2)ccc1Cl	rRNA inh HTS -17 (no result: SIRT5 block)
COc1ccccc1CN1[C@H](CO)[C@H]2c3ccccc3N(C(=O)C3CCCCC3)C[C@H]21	none
CCCc1nc2ccc(NC(C)=O)cc2c(=O)n1Cc1ccc(Cl)cc1	PAX8 reporter 67
CC(CN1CCCC1)OC(=O)c1ccccc1Cl (stereo not given)	SIRT5 block 17.9
COCCNC(=O)C[C@@H]1C[C@@H]2c3cc(NC(=O)COC)ccc3O[C@@H]2[C@@H](CO)O1	none
CCC(=O)Nc1ccc(/C=C(\C(C)=O)C(=O)c2ccccc2)cc1	LGR2 inh 52 (no result: PGC1a acetyl inh)
O=C(c1ccc(S(=O)(=O)N2CCCCC2)cc1)N1CCN(CCN2C(=O)c3cccc4cccc(c34)C2=O)CC1	LGR2 inh 77.1
COC(=O)[C@]1(Cc2ccccc2)N=C(c2ccc(OCCCO)cc2)O[C@@H]1c1ccccc1	none (no result: LGR2 inh, rRNA inh HTS)
COc1ccc(NC(=O)Nc2cccc3c2O[C@@H](CN(C)C)[C@@H](C)CN([C@@H](C)CO)C3=O)cc1	none
Cc1nc2ccc(NC(=S)NC3CCCCC3)cc2nc1C	rRNA inh HTS -28.4 (no result: PGC1a acetyl inh)
O=C(/C=C/c1ccc([N+](=O)[O-])cc1)OCC(=O)c1ccc[nH]1	SIRT5 block 23
Cc1ccc(-c2ccc3c(c2)O[C@@H](CN(C)Cc2cccnc2)[C@@H](C)CN([C@H](C)CO)S3(=O)=O)cc1	none (no result: PAX8 reporter)
COc1ccc(S(=O)(=O)N(C)C[C@@H]2OCCCC[C@H](C)Oc3ccc(NS(=O)(=O)c4ccc(C)cc4)cc3C(=O)N([C@@H](C)CO)C[C@H]2C)cc1	none
Cc1csc(SCC(=O)c2cc(C)n(Cc3cccs3)c2C)n1	none (no result: LGR2 inh, SIRT5 block, rRNA inh HTS, PAX8 reporter, EWS-Fli inh)
COc1ccc2c3c([nH]c2c1)[C@@H](CO)N(C(=O)c1ccc(F)cc1)CC31CN(C)C1	none (no result: SIRT5 block, PAX8 reporter)
Cc1ccc(C(=O)OCc2nnc(-c3ccc(Br)cc3)o2)cc1	rRNA inh HTS -16
CC(C)NC(=O)N(C)C[C@H]1OCCCC[C@@H](C)Oc2ccc(N(C)C)cc2C(=O)N([C@H](C)CO)C[C@H]1C	none (no result: EWS-Fli inh)
COc1cc(C2Nc3cccc4cccc(c34)N2)ccc1OC(C)=O	PGC1a acetyl inh 56 (no result: LGR2 inh, SIRT5 block, rRNA inh HTS, PAX8 reporter, EWS-Fli inh)
CC1(C(=O)NCc2cc(F)cc(C(F)(F)F)c2)C=CC2(CCCCC2)N1C(=O)c1ccccc1 (stereo not given)	SIRT5 block 24
CC(C)NC(=O)Nc1ccc2c(c1)C(=O)N([C@H](C)CO)C[C@@H](C)[C@H](CN(C)Cc1ccncc1)OCCCC[C@@H](C)O2	none (no result: EWS-Fli inh)
C[C@@H]1CN([C@@H](C)CO)C(=O)Cc2cc(NC(=O)C3CC3)ccc2O[C@H]1CN(C)S(=O)(=O)c1cccs1	none
COc1ccc(S(=O)(=O)N(C)C[C@@H]2OCCCC[C@@H](C)Oc3ccc(NS(=O)(=O)c4ccc(C)cc4)cc3C(=O)N([C@@H](C)CO)C[C@@H]2C)cc1	SIRT5 block 23
Cn1ccnc1SC(C(=O)O)c1ccccc1 (stereo not given)	SIRT5 block 102.2
Cc1noc(C)c1S(=O)(=O)Nc1ccc2c(c1)CC(=O)N([C@H](C)CO)C[C@H](C)[C@H](CN(C)Cc1ccc(-c3ccccc3)cc1)O2	SIRT5 block 15.1 (no result: PAX8 reporter)
Cc1cc(C)c2nc3sc(C(=O)N4CCOCC4)c(N)c3cc2c1	PAX8 reporter 69
